Experimental data taken from PubChem BioAssay (EPA / NIEHS).
The source made the active and inactive calls. The calls were made as follows: active = hit-call score of the fitted dose curve at least 0.9, where 1 is the maximum; inactive = score below 0.9.

Legend:
[1] = read-out: Interleukin-1 alpha (IL1a), IL1A (gene 3552); experiment: BSK_KF3CT_IL1a: BioMAP Diversity Plus: KF3CT Assay for Interleukin-1 alpha (IL1a) Biomarker Activity (AID 2283070); conditions: primary human keratinocytes with fibroblasts; actives raise or lower the signal
Method in brief: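 Human keratinocyte plus foreskin fibroblast primary co-culture, sampled 24 h after chemical dosing. IL-1a measured by ELISA; responses fitted bidirectionally against DMSO baseline (negative control), so gain or loss of signal both count.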

[2] = read-out: Transforming growth factor beta 1 (TGFb1), TGFB1 (gene 7040); experiment: BSK_KF3CT_TGFb1: BioMAP Diversity Plus: KF3CT Assay for Transforming growth factor beta 1 (TGFb1) Biomarker Activity (AID 2283072); conditions: primary human keratinocytes with fibroblasts; actives raise or lower the signal
Method in brief: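 Human keratinocyte plus foreskin fibroblast primary co-culture, dosed with chemical for 24 h. TGF-b1 quantified by ELISA. Activity fitted bidirectionally against DMSO negative control as baseline.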

[3] = read-out: C-C motif chemokine 2 (Homo sapiens) (UniProt P13500); experiment: BSK_KF3CT_MCP1: BioMAP Diversity Plus: KF3CT Assay for Monocyte Chemoattractant Protein 1 (MCP1/CCL2) Biomarker Activity (AID 2283073); conditions: primary human keratinocytes with fibroblasts; actives raise or lower the signal
Method in brief: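 ELISA read-out of MCP-1, 24 h post-dose, in primary human skin keratinocytes co-cultured with fibroblasts. Parallel SRB staining monitors cytotoxicity; changes fitted both directions relative to DMSO.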

[4] = read-out: Matrix Metallopeptidase 9 (MMP9), MMP9 (gene 4318); experiment: BSK_KF3CT_MMP9: BioMAP Diversity Plus: KF3CT Assay for Matrix Metallopeptidase 9 (MMP9) Biomarker Activity (AID 2283074); conditions: primary human keratinocytes with fibroblasts; actives raise or lower the signal;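 as to AC50: MMP9 protein level quantified by ELISA in the co-culture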
Method in brief: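 Keratinocyte plus foreskin fibroblast human primary skin co-culture was dosed with chemical and MMP-9 was quantified by ELISA 24 h later. Bidirectional curve fitting used DMSO as negative control and activity baseline.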

[5] = read-out: urokinase plasminogen activator (uPA), PLAU (gene 5328); experiment: BSK_KF3CT_uPA: BioMAP Diversity Plus: KF3CT Assay for urokinase plasminogen activator (uPA) Biomarker Activity (AID 2283075); conditions: primary human keratinocytes with fibroblasts; actives raise or lower the signal
Method in brief: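 Human keratinocyte plus foreskin fibroblast primary co-culture exposed to chemical for 24 h. uPA levels were quantified by ELISA, and activity was fitted bidirectionally against a DMSO negative-control baseline.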

CD40, CD40 (gene 958) [6] = experiment: BSK_LPS_CD40: BioMAP Diversity Plus: LPS Assay for CD40 Biomarker Activity (AID 2283076); conditions: primary human HUVEC with PBMC; actives raise or lower the signal
Method in brief: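 In the LPS system of human endothelial cells with peripheral blood mononuclear cells, CD40 levels were read by ELISA 24 h post-treatment. Signal changes in either direction were fitted against the DMSO baseline, with parallel SRB protein staining.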

[7] = read-out: E-selectin (Homo sapiens) (UniProt P16581); experiment: BSK_LPS_Eselectin: BioMAP Diversity Plus: LPS Assay for Eselectin Biomarker Activity (AID 2283077); conditions: primary human HUVEC with PBMC; actives raise or lower the signal
Method in brief: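 E-selectin ELISA on LPS-stimulated endothelial cell/PBMC co-cultures, read 24 h post-treatment; gains and losses fitted against DMSO. Parallel SRB staining (0.1% SRB after 10% TCA fixation, 560 nm) flags overt cytotoxicity.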

[8] = read-out: Interleukin-8 (IL8), CXCL8 (gene 3576); experiment: BSK_LPS_IL8: BioMAP Diversity Plus: LPS Assay for Interleukin-8 (IL8) Biomarker Activity (AID 2283078); conditions: primary human HUVEC with PBMC; actives raise or lower the signal
Method in brief: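 ELISA read-out of IL-8 after 24 h chemical treatment of LPS-activated endothelial/PBMC human primary co-cultures. Changes either up or down relative to DMSO; overt cytotoxicity checked by sulforhodamine B staining in parallel wells.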

[9] = BSK_LPS_SRB: Viability Assessment in the BioMAP Diversity Plus: LPS Assay (AID 2283079); conditions: primary human HUVEC with PBMC;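 also: total protein by sulforhodamine B absorbance as a cytotoxicity measure; measured one day after compound addition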
Method in brief: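 SRB viability endpoint: cells fixed with 10% TCA, stained with 0.1% SRB, read at 560 nm, 24 h post-dose. HUVEC/PBMC co-culture; signal change in either direction scored relative to DMSO.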

[10] = read-out: Interleukin-1 alpha (IL1a), IL1A (gene 3552); experiment: BSK_LPS_IL1a: BioMAP Diversity Plus: LPS Assay for Interleukin-1 alpha (IL1a) Biomarker Activity (AID 2283080); conditions: primary human HUVEC with PBMC; actives raise or lower the signal
Method in brief: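 Readout is IL-1a level by ELISA, 24 h post-dose, fitted as gain or loss relative to DMSO. System: LPS-activated human primary co-culture of vascular endothelium and peripheral blood mononuclear cells, with parallel SRB total-protein cytotoxicity.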

[11] = read-out: Monocyte Chemoattractant Protein-1 (MCP1), CCL2 (gene 6347); experiment: BSK_LPS_MCP1: BioMAP Diversity Plus: LPS Assay for Monocyte Chemoattractant Protein-1 (MCP1) Biomarker Activity (AID 2283081); conditions: primary human HUVEC with PBMC; actives raise or lower the signal;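 as to AC50: secreted MCP-1 protein quantified by ELISA in culture supernatant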
Method in brief: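 Secreted MCP-1 read by ELISA at 24 h post-dosing in an LPS-activated co-culture of endothelial cells with peripheral blood mononuclear cells. Fits run in both directions, DMSO as baseline; parallel SRB staining tracks overt cytotoxicity.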

[12] = BSK_LPS_PGE2: BioMAP Diversity Plus: LPS Assay for Prostaglandin E2 (PGE2) Biomarker Activity (AID 2283082); conditions: primary human HUVEC with PBMC; actives raise or lower the signal;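 as to AC50: secreted prostaglandin E2 measured by ELISA in LPS-stimulated co-culture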
Method in brief: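 HUVEC plus PBMC co-culture stimulated with LPS; secreted PGE2 quantified by ELISA 24 h after chemical dosing. Activity fitted bidirectionally against DMSO as negative control and baseline; parallel SRB total-protein staining served as cytotoxicity check.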

[13] = read-out: Macrophage colony-stimulating factor (MCSF), CSF1 (gene 1435); experiment: BSK_LPS_MCSF: BioMAP Diversity Plus: LPS Assay for Macrophage colony-stimulating factor (MCSF) Biomarker Activity (AID 2283083); conditions: primary human HUVEC with PBMC; actives raise or lower the signal
Method in brief: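 Bidirectional fitting against DMSO was applied to M-CSF levels read by ELISA at 24 h post-dose. The system pairs human umbilical vein endothelium with peripheral blood mononuclear cells; parallel SRB staining tracked cytotoxicity.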

[14] = read-out: Tissue Factor, F3 (gene 2152); experiment: BSK_LPS_TissueFactor: BioMAP Diversity Plus: LPS Assay for Tissue Factor Biomarker Activity (AID 2283084); conditions: primary human HUVEC with PBMC; actives raise or lower the signal
Method in brief: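 Compound was added to an endothelial cell/PBMC co-culture, and after 24 h tissue factor (CD142) was read by ELISA. Gain or loss of signal was fitted against a DMSO baseline, and parallel SRB staining (560 nm) tracked overt cytotoxicity.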

[15] = read-out: Tumor necrosis factor (Homo sapiens) (UniProt P01375); experiment: BSK_LPS_TNFa: BioMAP Diversity Plus: LPS Assay for Tumour Necrosis Factor alpha (TNFa) Biomarker Activity (AID 2283085); conditions: primary human HUVEC with PBMC; actives raise or lower the signal
Method in brief: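 Human umbilical vein endothelial cells co-cultured with PBMC were exposed to test chemical and TNFa measured by ELISA 24 h after dosing. Bidirectional curve fitting was done relative to DMSO as negative control and baseline.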

[16] = read-out: Vascular cell adhesion molecule 1 (VCAM1), VCAM1 (gene 7412); experiment: BSK_LPS_VCAM1: BioMAP Diversity Plus: LPS Assay for Vascular cell adhesion molecule 1 (VCAM1) Biomarker Activity (AID 2283086); conditions: primary human HUVEC with PBMC; actives raise or lower the signal
Method in brief: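 Human umbilical vein endothelial cells co-cultured with peripheral blood mononuclear cells under LPS stimulation were exposed to test chemical for 24 h. VCAM-1 levels were then measured by ELISA, with bidirectional curve fitting relative to DMSO as negative control and baseline.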

CD38, CD38 (gene 952) = experiment: BSK_SAg_CD38: BioMAP Diversity Plus: SAg Assay for CD38 Biomarker Activity (AID 2283087); conditions: primary human HUVEC with PBMC; actives raise or lower the signal
Method in brief: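 Fluorescence ELISA of cell-surface CD38 served as the read-out, with either increase or decrease fitted against DMSO controls. Cells were a human umbilical vein endothelium plus PBMC co-culture under SEB/TSST-1 stimulation, measured 24 h after dosing.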

CD40, CD40 (gene 958) [17] = experiment: BSK_SAg_CD40: BioMAP Diversity Plus: SAg Assay for CD40 Biomarker Activity (AID 2283088); conditions: primary human HUVEC with PBMC; actives raise or lower the signal
Method in brief: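 CD40 is measured by fluorescence ELISA in an endothelial/PBMC primary human co-culture at 24 h post-dose. Fitting is bidirectional, DMSO baseline. Parallel SRB staining (560 nm) flags cytotoxicity.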

[18] = read-out: TIMP metallopeptidase inhibitor 2 (TIMP2), TIMP2 (gene 7077); experiment: BSK_KF3CT_TIMP2: BioMAP Diversity Plus: KF3CT Assay for TIMP metallopeptidase inhibitor 2 (TIMP2) Biomarker Activity (AID 2283071); conditions: primary human keratinocytes with fibroblasts; actives raise or lower the signal
Method in brief: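 Human primary keratinocyte/foreskin fibroblast co-culture dosed with chemical and sampled at 24 h. TIMP-2 levels quantified by ELISA; bidirectional fitting against DMSO negative control as baseline.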

CD69, CD69 (gene 969) = experiment: BSK_SAg_CD69: BioMAP Diversity Plus: SAg Assay for CD69 Biomarker Activity (AID 2283089); conditions: primary human HUVEC with PBMC; actives raise or lower the signal;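 as to AC50: cell surface CD69 protein quantified by ELISA with fluorescence detection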
Method in brief: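 Primary human vascular co-culture (umbilical vein endothelium with peripheral blood mononuclear cells) exposed to test chemical for 24 h. CD69 levels quantified by fluorescence ELISA; DMSO served as negative control for bidirectional fitting.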

Measured: AC50

Sequence of E-selectin (Homo sapiens) (P16581 whole entry, looked up): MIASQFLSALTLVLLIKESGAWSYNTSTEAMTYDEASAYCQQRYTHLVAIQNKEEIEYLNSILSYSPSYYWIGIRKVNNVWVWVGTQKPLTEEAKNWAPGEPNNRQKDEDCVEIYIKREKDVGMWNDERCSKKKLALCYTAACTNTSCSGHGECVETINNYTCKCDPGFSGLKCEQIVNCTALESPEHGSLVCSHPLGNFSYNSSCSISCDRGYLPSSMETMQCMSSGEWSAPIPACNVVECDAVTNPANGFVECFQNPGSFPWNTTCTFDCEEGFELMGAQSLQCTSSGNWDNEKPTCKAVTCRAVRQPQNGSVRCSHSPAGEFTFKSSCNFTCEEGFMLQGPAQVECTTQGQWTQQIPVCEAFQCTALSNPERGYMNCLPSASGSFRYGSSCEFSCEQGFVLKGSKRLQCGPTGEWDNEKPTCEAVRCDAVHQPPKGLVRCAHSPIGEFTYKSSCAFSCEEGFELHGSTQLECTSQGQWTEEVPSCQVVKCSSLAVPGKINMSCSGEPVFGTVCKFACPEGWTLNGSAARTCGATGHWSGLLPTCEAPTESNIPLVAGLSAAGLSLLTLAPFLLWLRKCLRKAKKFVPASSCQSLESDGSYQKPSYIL
Sequence of Tumor necrosis factor (Homo sapiens) (P01375 whole entry, looked up): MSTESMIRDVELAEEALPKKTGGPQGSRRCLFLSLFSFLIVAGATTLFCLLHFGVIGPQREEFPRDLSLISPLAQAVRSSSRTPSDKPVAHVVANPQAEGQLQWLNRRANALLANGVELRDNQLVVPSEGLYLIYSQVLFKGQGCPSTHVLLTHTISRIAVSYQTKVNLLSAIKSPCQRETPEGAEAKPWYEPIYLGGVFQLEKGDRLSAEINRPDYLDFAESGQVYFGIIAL

Nc1ccc(Cl)cc1
not listed: [18] | CD69, CD69 (gene 969)
inactive: all other assays above

O=C(O)C=CC(F)(C(F)(F)F)C(F)(F)F
not listed: [2] | CD69, CD69 (gene 969)
inactive: all other assays above

CCCCOCCOP(=O)(OCCOCCCC)OCCOCCCC
active: [2] 0.016 µM | [4] 3.97 µM
not listed: [7]
inactive: all other assays above

CC(C)(C)c1ccccc1OP(=O)(Oc1ccccc1)Oc1ccccc1
active: [1] 20 µM | [18] 20 µM | [4] 8.49 µM | CD40, CD40 (gene 958) [6] 25.3 µM | [8] 20 µM | [9] 20 µM | [10] 27.3 µM | [11] 20 µM | [13] 20 µM | [16] 20 µM | CD38, CD38 (gene 952) 30.7 µM | CD40, CD40 (gene 958) [17] 28.3 µM | CD69, CD69 (gene 969) 27.5 µM
inactive: [2] | [3] | [5] | [12] | [14] | [15]

CSC(C)(C)C=NO
not listed: [18] | CD69, CD69 (gene 969)
inactive: all other assays above

ClC(Cl)(Cl)c1ccccc1
not listed: [18] | CD69, CD69 (gene 969)
inactive: all other assays above

Cc1ccc(O)cc1C
active: [12] 4.57 µM
not listed: [7]
inactive: all other assays above
